PGC1a acetyl inh – PGC1a acetylation modulation, inhibitor mode | U2OS PGC1a acetylation, AlphaScreen anti-acetyl-lysine; with virally co-expressed GCN5 acetyltransferase | inhibition, % at 15.6 µM | 0.17% of 350,000 active;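 active means every replicate shows inhibition of at least 40%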;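 further: 0% = neutral control wells and 100% = positive control wells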
Statin myotox sup – suppression of simvastatin myotoxicity; C2C12 myotubes + simvastatin, ATP luminescence, 48 h; scaled: DMSO 0, geranylgeraniol control 100; rescue of ATP level, % at 7.49 µM; 0.78% of 330,000 active;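 active means mean ATP rescue above about 67%, or every replicate alone reaching that limit, limit read from the data, passing the limit was not always enough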;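 further: myotubes were challenged with 10 µM simvastatin during compound exposure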
DENV2 CPE rescue – protects cells from dengue virus 2 cytopathic effect; CPE inhibition, % at 9.99 µM; DENV2-infected cells, cytopathic effect rescue, plate reader; 1.7% of 350,000 active; in the data active means CPE inhibition above about 20%, passing the limit was not always enough; tested in BHK-21 cells;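 further: 0% = median of neutral control wells and 100% = median of positive control wells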
miR122 inh – inhibitors of miR-122 in Huh7 cells. Huh7 miR-122 Renilla luciferase sensor, 48 h; neutral wells = 0, positive control = 100. activation (reporter increase), % at 12.5 µM. 0.3% of 340,000 active;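 active means mean replicate activation score at least 90 and every replicate individually at or above 90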;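 further: higher luciferase means less miR-122 activity so hits act as miR-122 inhibitors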
PvdQ acylase – blocks Pseudomonas aeruginosa PvdQ acylase activity; purified PvdQ acylase, fluorescence plate reader; inhibition, % at 10 µM; 0.063% of 340,000 active; AID 488965; in the data active means inhibition above about 30%, passing the limit was not always enough;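 further: 0% = vehicle neutral wells and 100% = reference inhibitor wells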
C2C12 COX5a inh – reduces COX5a expression driven by PGC-1a in C2C12 myotubes. shares compounds with PGC1a acetyl inh. C2C12 myotubes PGC-1a adenovirus, COX5a qPCR. maximal activity, %. 45 tested, under 10 active. AID 743461;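 active means fitted dose curve reaching 40% activity at or below the highest valid dose tested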
AID743468 – change in PGC-1a target gene PDK4 expression, dose response, C2C12 myotubes, RT-qPCR, cherry-pick | PDK4 expression increase, % at 19.5 µM | AID 743468 | PGC-1a adenovirus, PDK4 mRNA qPCR | 45 tested, under 10 active | shares compounds with PGC1a acetyl inh;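 active means fitted curve reaching a 40% PDK4 expression rise at or below the top valid tested dose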
An asterisk follows results filed as active; . = no result given; [ ] = another dose, or the depositor's remark. Rows were chosen to be rich in hits. Some 2.2% of all compounds tested hit in one or more screens of this group.

SMILES | PGC1a acetyl inh | Statin myotox sup | DENV2 CPE rescue | miR122 inh | PvdQ acylase | others
O=C(Cc1ccccn1)N1CCCCN2[C@H](CO)[C@@H](c3ccc(-c4ccc(F)cc4)cc3)[C@@H]2C1 | 6 | . | 2 | -8[16.7 µM] | .
N#Cc1cccc(-c2ccc([C@@H]3[C@H](CO)N4CCCCN(C(=O)Cc5ccccc5)C[C@@H]34)cc2)c1 | 12 | . | 8 | -15[16.7 µM] | .
CN(C)C(=O)Oc1ccc(C(=O)c2ccccc2)cc1 | 10 | 3 | . | 5 | -1
Cc1nc2ccccc2c(=O)n1-c1nccs1 | . | . | 43* | . | .
COC(=O)[C@H]1[C@H](CO)[C@H]2Cn3c(ccc(-c4cncnc4)c3=O)[C@@H]1N2S(=O)(=O)c1ccccc1C | . | 7 | -13 | -7[16.7 µM] | .
O=S(=O)(NC1CCCC1)OCC(Cl)(Cl)Cl | -1 | 4 | 27* | 10 | 5
N=c1n(CCO)c2ccccc2n1Cc1ccccc1 | 14 | 86* | . | -8 | 3
C=COCCn1c(C)c(C(C)=O)c2cc(O)ccc21 | 54 | 113* | 1 | -3 | -11
CC1(C)CN(S(=O)(=O)OCC(Cl)(Cl)Cl)C(=O)N1 | -13 | -20 | 13 | 0 | 3
CCOC(=O)C1=C(C)OC(N)=C(C(=O)OCC)[C@@]12C(=O)N(CC(N)=O)c1ccccc12 | -6 | 98* | . | 1 | 3
COc1ccc(S(=O)(=O)Cc2ccc(C(=O)N3CCC4(CC3)OCCO4)o2)cc1 | 4 | 113* | . | 2 | -13
O=c1c2ccccc2nc(/C=C/c2ccc([N+](=O)[O-])o2)n1-c1ccc(O)cc1 | -144 | . | -5 | 95* | -18
COc1ccc(C#Cc2ccc([C@H]3[C@@H](CO)N4CCCCN(C(=O)Cc5ccccc5)C[C@@H]34)cc2)cc1 | -5 | 39 | -4 | -1[16.7 µM] | .
CC=Cc1ccc2n(c1=O)C[C@H]1[C@H](CO)[C@@H](C(=O)O)[C@@H]2N1S(=O)(=O)c1ccccc1C (mixture of isomers) | . | -9 | 0 | 3[16.7 µM] | .
Cc1ccc2nc(-c3ccc(CN4CCC(n5c(=O)[nH]c6cc(Cl)ccc65)CC4)cc3)c(-c3ccccc3)nc2c1 | . | . | 52* | . | .
C/C=C/c1ccc([C@@H]2[C@H]3CN(C(=O)Cc4cccnc4)CCCCN3[C@H]2CO)cc1 | 1 | -4 | 15 | 0[16.7 µM] | .
C=CC1CN2CCC1C[C@@H]2CO (stereo partly specified) | 20 | . | 20* | . | .
O=c1[nH]c2ccccc2n1C1CCN(C(c2cc3ccccc3o2)c2nnnn2Cc2ccccc2)CC1 (stereo unspecified) | 49* | -12 | 13 | -4 | . | C2C12 COX5a inh=55;AID743468=-7
COC(=O)C1=C(c2ccc(Cl)c(C(F)(F)F)c2)C[C@@H]2CC[C@H]1N2C(=O)NCC1CC1 | -6 | 4 | -3 | -1 | 6
COc1ccc(C#Cc2ccc([C@@H]3[C@H](CO)N4CCCCN(C(=O)Cc5ccccc5)C[C@@H]34)cc2)cc1 | 4 | -30 | -24 | -8[16.7 µM] | .
O=C(NC1(C(F)(F)F)Oc2ccccc2O1)N1CCC2(CC1)OCCO2 | 11 | 101* | . | 3 | -15

Screens as filed in PubChem.
